According to PubChem BioAssay (NCI):
The panel holds about 79,000 compounds, 15% with a hit somewhere; the sample as a whole holds those more often. The source made the active and inactive calls. Cut-off read from the data, not from the text of the source: active = growth inhibition above about 70%; inactive = the rest.

test: NCI Yeast Anticancer Drug Screen. Data for the bub3 strain (AID 167); details: S. cerevisiae bub3 mutant strain, at 50.0 µM, stronger effect = higher value
Method in brief: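 Inhibition values come from growth of compound-treated mutant yeast normalised to vehicle-treated controls.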

**Q.** With `Cc1nc(N/N=C/c2ccccc2Cl)[nH]c(=O)c1CCO` as the compound, how does the growth inhibition read?
**A.** -30.2% (inactive)

**Q.** For `CSCCC(NC=O)C(=O)O` (stereo not given), which growth inhibition is on record?
**A.** 5.75% (inactive)

**Q.** With `S=C1CC(c2ccccc2)Sc2ccccc2N1` (stereo not given) as the compound, how does the growth inhibition read?
**A.** 30.3% (inactive)

**Q.** Which growth inhibition does the source give for `C/C(=N/O)c1sc(-c2nc(C)c(/C(C)=N\O)s2)nc1C` here?
**A.** -6.6% (inactive)

**Q.** Which growth inhibition does the source give for `CCCCCC1NC(C)(C)CO1` (stereo not given) here?
**A.** 9.65% (inactive)

**Q.** For `CCCC1SCC(C)(C)NC1=O` (stereo not given), which growth inhibition is on record?
**A.** 7.05% (inactive)

**Q.** With `OC1C=COC2COC(c3ccccc3)OC12` (stereo not given) as the compound, how does the growth inhibition read?
**A.** -5.4% (inactive)

**Q.** For `CCCCCCCCSc1nc2ccc(N=Cc3ccccc3O)cc2s1`, which growth inhibition is on record?
**A.** 21.7% (inactive)

**Q.** With `COC1CCC2(C)C3CCC4C(=CCC5C(C)(C)C(=O)CCC45C)CC3(C)CCC2C1(C)C` (stereo not given) as the compound, how does the growth inhibition read?
**A.** -2.2% (inactive)

**Q.** With `CCOC(=O)CS(=O)(=O)C1CCCCC1c1cc(OC)c(OC)c(OC)c1` (stereo not given) as the compound, how does the growth inhibition read?
**A.** 0.6% (inactive)

**Q.** With `CN1CCN(C(=S)N(C(=O)c2ccc(Cl)cc2)C2CCCCC2)CC1` as the compound, how does the growth inhibition read?
**A.** -66.9% (inactive)

**Q.** With `COC(OC)c1cccc2c1C(=O)CCC1(O)c3ccccc3C1C2` (stereo not given) as the compound, how does the growth inhibition read?
**A.** -30.1% (inactive)

**Q.** Which growth inhibition does the source give for `CC(=O)NC1C(=O)N(c2ccccc2)N=C1C` (stereo not given) here?
**A.** -6.5% (inactive)

**Q.** Which growth inhibition does the source give for `Fc1ccc(CSC(=S)Nc2ccc(I)cc2)cc1` here?
**A.** 98.7% (active)

**Q.** For `C/C(=C\c1ccccc1)C(=O)c1ccccc1`, which growth inhibition is on record?
**A.** 3.45% (inactive)

**Q.** For `CC(C)(C)NC(=O)NCc1ccc(Cl)cc1`, which growth inhibition is on record?
**A.** 1% (inactive)

**Q.** Which growth inhibition does the source give for `CCC(=O)n1cc2ccc([N+](=O)[O-])cc2n1` here?
**A.** 13.2% (inactive)

**Q.** Which growth inhibition does the source give for `CC(C)CCC[C@@H](C)[C@H]1CC[C@H]2[C@@H]3CC[C@H]4C[C@@H](CCC=C(c5cc(Cl)c(O)c(C(=O)O)c5)c5cc(Cl)c(O)c(C(=O)O)c5)CC[C@]4(C)[C@H]3CC[C@]12C` here?
**A.** 24.5% (inactive)

**Q.** With `CCCCS(=O)(=O)CCCC` as the compound, how does the growth inhibition read?
**A.** -1.3% (inactive)

**Q.** For `CN1C(c2ccccc2)=C(C#N)C(=O)CC(c2ccco2)N1C` (stereo not given), which growth inhibition is on record?
**A.** 11% (inactive)

**Q.** For `COc1ccc(-c2nc(N)nc3c2CN(CCCC(=O)O)C3=O)cc1`, which growth inhibition is on record?
**A.** 9.3% (inactive)

**Q.** Which growth inhibition does the source give for `O=C(O)CCC(=O)Nc1cc(C(F)(F)F)ccc1Cl` here?
**A.** 14.8% (inactive)

**Q.** Which growth inhibition does the source give for `C=C1OC(c2ccccc2NC)=NC12CCCCC2` here?
**A.** -14.8% (inactive)

**Q.** For `COc1cc(N=Nc2c(Cl)cc([N+](=O)[O-])cc2Cl)c(OC)cc1N=Nc1ccc(N)nc1N`, which growth inhibition is on record?
**A.** 3.85% (inactive)

**Q.** Which growth inhibition does the source give for `CSC(=N\N=C\c1c(F)cccc1Cl)/N=C/N(C)C` here?
**A.** -2.85% (inactive)

**Q.** For `CCCCCN1C(=O)N=NC1=S`, which growth inhibition is on record?
**A.** -13.8% (inactive)

**Q.** For `COc1cc2c(c(OC)c1OC)-c1ccc(OC)c(=O)cc1[C@@H](NC(=O)c1ccccc1)CC2`, which growth inhibition is on record?
**A.** 14.2% (inactive)

**Q.** With `C[N+]1(C)CC=C(N2CCOCC2)CC1` as the compound, how does the growth inhibition read?
**A.** -12.9% (inactive)

**Q.** With `CCCCC[N+](CCCCC)(CCCCC)CCCCC` as the compound, how does the growth inhibition read?
**A.** 14% (inactive)

**Q.** Which growth inhibition does the source give for `O=P(c1ccccc1)(c1ccccc1)C(O)c1ccc(F)cc1` (stereo not given) here?
**A.** 1.4% (inactive)

**Q.** With `Nc1nc2[nH]c(=O)c(C(=O)O)nc2c(=O)[nH]1` as the compound, how does the growth inhibition read?
**A.** 10.4% (inactive)

**Q.** For `COc1cc2nncc(SCc3ccc(Cl)cc3)c2cc1OC`, which growth inhibition is on record?
**A.** 15.5% (inactive)

**Q.** Which growth inhibition does the source give for `Cc1ccccc1-c1c2ccccc2cc2c1ccc1ccccc12` here?
**A.** 9.35% (inactive)

**Q.** With `CCOC(=O)CC(C)C(C(=O)OCC)C(=O)OCC` (stereo not given) as the compound, how does the growth inhibition read?
**A.** 23.6% (inactive)

**Q.** Which growth inhibition does the source give for `CCCc1cc(=O)oc2c3c(c4c(c12)OC(C)(C)C=C4)OC(C)[C@H](C)[C@@H]3O` (stereo not given in full) here?
**A.** 19.8% (inactive)

**Q.** With `O=C(O)C12C3CCC(CC3)C1(C(=O)O)C1CCC2C1` (stereo not given) as the compound, how does the growth inhibition read?
**A.** 5.05% (inactive)

**Q.** With `CNC(=O)OCc1c(COC(=O)NC)c(-c2ccc(F)cc2)n2c1CCC2` as the compound, how does the growth inhibition read?
**A.** 7.55% (inactive)

**Q.** Which growth inhibition does the source give for `NNC(=O)c1oc2ccccc2c1CN(CCO)CCO` here?
**A.** -1.15% (inactive)

**Q.** Which growth inhibition does the source give for `CC(=O)O[C@H]1CC[C@]2(C)C3CC[C@]4(C)C([C@H](C)CCCC(C)C)CCC4[C@]3(/C=N/O)n3c(=O)n(-c4ccccc4)c(=O)n3[C@]2(/C=N\O)C1` (stereo not given in full) here?
**A.** 38.9% (inactive)

**Q.** With `CCOC(=O)Nc1ccccc1F` as the compound, how does the growth inhibition read?
**A.** 4.75% (inactive)
